According to PubChem BioAssay AID853 (Columbia University Molecular Screening Center, 2007):
Hit rate of the full screen: of about 47,000 compounds, about 200 (0.43%) were called active. Not shown: some 1% with an inconclusive outcome.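 Rule for the calls: active = inhibition of aggregate fluorescence above about 70%, also judged a hit by eye on the cell image (limit read from the data, passing the limit was not always enough); inconclusive = no rule stated for this call; inactive = not judged a hit on image review.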 What follows is part of a selection rich in actives, with near analogues and random picks from the rest.

Experiment: removal of polyQ htt aggregates in HeLa – imaging, HeLa Exon1htt(103Q)mCFP, confocal imaging, primary screen (AID 853);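 note: cells exposed to compound for three days before fixation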
Conditions: aggregate imaging, at 1.5 µM; fraction fluorescence in grains: measured here: aggregate grain fluorescence fraction, stronger effect = lower value; inhibition: stronger effect = higher value, zero = plate's median compound well

Row | SMILES | fraction fluorescence in grains | inhibition
1 | O=C(CSc1nnc(-c2ccco2)n1-c1ccccc1)NCCc1ccccc1 | 28.7 | 21.9% (inactive)
2 | CC(=O)NC(C)c1nc2ccccc2n1Cc1ccccc1F (stereo unspecified) | 3.88 | 76.4% (active)
3 | CCOc1ccccc1C(=O)NC1CC2CCCC(C1)N2Cc1ccccc1 (stereo unspecified) | 14.9 | 23.5% (inactive)
4 | Cc1ccc(C2NC(=S)NC3=C2N2CCC3CC2)cc1 (stereo unspecified) | 27.5 | 36.7% (inactive)
5 | COc1ccc(NC(=O)COC(=O)Cn2c(C)nc3ccccc32)cc1OC | 48.2 | -28% (inactive)
6 | O=C(O)c1ccc(NS(=O)(=O)c2cccc3nsnc23)cc1 | 5.36 | 70.5% (active)
7 | Cc1ccc2cc(CCNC(=O)c3ccc4c(c3)OCO4)c(=O)[nH]c2c1 | 49.1 | -20% (inactive)
8 | O=C(CSCc1ccc(Cl)cc1)N1CCCCC1 | 25.4 | -26.2% (inactive)
9 | O=S(=O)(/C=C/c1ccccc1)NCCc1ccccn1 | 31.8 | 7.7% (inactive)
10 | Cc1cccc(C)c1-n1c(C)cc(/C=C2\C(=O)NN(c3ccccc3)C2=O)c1C | 26.9 | 30.9% (inactive)
11 | COc1nc(NC2CCCCC2)nc(N2CCCCCC2)n1 | 7.28 | 62.7% (inactive)
12 | CCn1c(O)c2ccc(C(=O)N=NC(=O)c3cccnc3)cc2c1O | 37.7 | -25.3% (inactive)
13 | Cc1cccc(NC(=O)Cn2cc(C(=O)c3ccco3)c3ccccc32)c1 | 68.4 | -81.7% (inactive)
14 | COc1ccc(Oc2coc3cc(OC(=O)c4cncc(Br)c4)ccc3c2=O)cc1 | 38.8 | 10.3% (inactive)
15 | COc1cc(/C=C(\C#N)c2nc3c(s2)CC(C)CC3)ccc1O (stereo unspecified) | 38.1 | 4% (inactive)
16 | COc1ccc(C(CNC(=O)c2cccnc2SC)N2CCOCC2)cc1 (stereo unspecified) | 16.3 | 9.2% (inactive)
17 | CCOC(=O)Cc1csc(NC(=O)CSc2nnc(-c3cccnc3)n2Cc2ccco2)n1 | 20.9 | -18.9% (inactive)
18 | CC(=O)Nc1ccccc1C(=O)C(=O)Nc1ccc(F)cc1 | 57.6 | -48.2% (inactive)
19 | COc1ccc(CCN2CNc3c(c(=O)n(C)c(=O)n3C)C2)cc1OC | 63.1 | -203% (inactive)
20 | CCc1c(O)cc2n(c1=O)-c1ccccc1C2(C)C | 27.7 | -37.8% (inactive)
21 | CCCCNC(=O)OC(C)CNC(=O)OC (stereo unspecified) | 23.8 | 25% (inactive)

Row | SMILES | fraction fluorescence in grains | inhibition
22 | COc1ccccc1-c1nnc(SCC(=O)Nc2cc(C)on2)o1 | 16.4 | 15.8% (inactive)
23 | CCOc1ccc2c(c1)C(c1ccc(C)cc1)=NNC(c1ccc(C)cc1)=N2 | 11 | 38.1% (inactive)
24 | O=C(CSc1nnc(-c2cccs2)n1Cc1ccccc1)N1CCc2ccccc2C1 | 52.6 | -33.1% (inactive)
25 | COc1ccc(CNC(=O)C2CCC(CNc3c(N4CCOCC4)c(=O)c3=O)CC2)cc1 (stereo unspecified) | 33 | 10.7% (inactive)
26 | CCOc1ccccc1C1NC(=O)NC(C)=C1C(=O)OCc1ccco1 (stereo unspecified) | 36.7 | -10.5% (inactive)
27 | O=c1[nH]c2c(c(=O)n1Cc1ccccc1)CCC2 | 13.3 | 28.6% (inactive)
28 | c1ccc(Nc2n[nH]nc2-c2ccccc2)cc1 | 19.1 | -9.8% (inactive)
29 | CCCCOc1ccc(NC(=O)CSCC(=O)OCC)cc1 | 53.3 | -31.6% (inactive)
30 | CCOC(=O)CN1C(=O)C(=O)c2cc(C)ccc21 | 50.7 | -31.2% (inactive)
31 | CC(Sc1nnc(Cc2ccc([N+](=O)[O-])cc2)o1)C(N)=O (stereo unspecified) | 30.7 | 0.3% (inactive)
32 | COc1ccc(/C=C(\NC(=O)c2ccc(OC)c(OC)c2)C(=O)NCCc2c[nH]c3ccccc23)cc1 | 62.4 | -62.1% (inactive)
33 | CCOC(=O)c1cnc(SCC(=O)Nc2ccccc2C(=O)OC)nc1N | 20.5 | -16.8% (inactive)
34 | CCOc1ccc(C(=O)Nc2cc(OC)ccc2OC)cc1 | 47.6 | -28.5% (inactive)
35 | COc1cccc(OC)c1C(=O)Nc1ccc(N2CCCCC2)cc1 | 19.3 | 18.4% (inactive)
36 | Cc1nc(NC2=NC(C(=O)Nc3ccc(Cl)cc3)CC(=O)N2)nc2ccccc12 (stereo unspecified) | 22.8 | 22.1% (inactive)
37 | Cc1sc2nc(SCC(N)=O)n(C)c(=O)c2c1C | 18.7 | -1.9% (inactive)
38 | COc1ccc(C2CC(=O)C=C(NCC3CCCO3)C2)cc1 (stereo unspecified) | 23.6 | 30.2% (inactive)
39 | Cc1cc(-c2ccccc2)nc(N2CCC(C(=O)NC34CC5CC(CC(C5)C3)C4)CC2)n1 | 31 | 21.6% (inactive)
40 | Cc1ccc(S(=O)(=O)N2CC(=O)Nc3ccccc32)cc1C | 33.9 | 11.1% (inactive)
41 | COc1cccc(N(CC(=O)NCCSc2ccccn2)S(C)(=O)=O)c1 | 32.4 | -38.8% (inactive)
42 | N#Cc1c(/N=C/N2CCCC2)oc(-c2ccccc2)c1-c1ccccc1 | 60.3 | -70.7% (inactive)

Row | SMILES | fraction fluorescence in grains | inhibition
43 | CCCC(=O)Nc1nc2ccc(NC(=O)c3cccnc3)cc2s1 | 48.5 | -19% (inactive)
44 | Cc1cccc(N2CCN(C(=O)CN(C)S(=O)(=O)c3ccc4c(c3)CCC(=O)N4)CC2)c1C | 43.8 | -18.5% (inactive)
45 | O=c1c2ccccc2nc2n1C(CSCc1ccccc1)CS2 (stereo unspecified) | 35.3 | 8.1% (inactive)
46 | Cc1cc(C)n(-c2c(F)c(F)c(COC(=O)c3ccccc3)c(F)c2F)n1 | 25.1 | -56.6% (inactive)
47 | O=c1[nH]c(=O)n(Cc2ccco2)c2c1C(C(F)(F)F)(C(F)(F)F)N=C(c1ccco1)N2 | 27 | 36.4% (inactive)
48 | O=C(c1ccccn1)c1ncc(C(F)(F)F)cc1Cl | 11.8 | 69.6% (inactive)
49 | CCCCOC(=O)Cn1c(=O)n(CC(=O)OCCCC)c2cc(C)ccc21 | 19 | -6.9% (inactive)
50 | N=c1c2c(-c3ccccc3)c(-c3ccccc3)oc2ncn1Cc1ccco1 | 39.1 | -27.2% (inactive)
51 | Cc1nnc(OCC(=O)NCCC2=CCCCC2)c2ccccc12 | 30.6 | 19% (inactive)
52 | COc1cc(C)c(C(C)C)cc1S(=O)(=O)n1ccnc1 | 38.5 | -120% (inactive)
53 | CC1(C)CC(=O)C(C=NCCN2CCN(C(=S)Nc3cccc(Cl)c3)CC2)=C(O)C1 | 25.7 | 12.3% (inactive)
54 | O=C(c1ccc(F)cc1)c1c[nH]c(C(=O)NCc2cccnc2)c1 | 38.1 | 1% (inactive)
55 | C=CCC(NCc1ccco1)c1ccc(OC)cc1 (stereo unspecified) | 62.5 | -55.5% (inactive)
56 | CCOc1ccc(NC(=O)CCC(=O)n2nc(C)cc2C)cc1 | 4 | 79.1% (active)
57 | O=C(NCCCNCc1ccccc1)c1ccc(/C=N/O)nc1 | 39.1 | 3.6% (inactive)
58 | CSCC[C@H](NC(=O)NCCc1ccc(F)cc1)C(=O)O | 15.6 | 18.4% (inactive)
59 | Fc1cnc(N2CCOCC2)nc1NCc1ccccc1 | 12.4 | 35.6% (inactive)
60 | COC(=O)C(C)Oc1ccc2c(-c3cccc([N+](=O)[O-])c3)cc(=O)oc2c1 (stereo unspecified) | 35.3 | 9.1% (inactive)
61 | CC1=C(C(N)=O)C(c2sccc2C)n2nnnc2N1 (stereo unspecified) | 60.2 | -59.3% (inactive)
62 | CC(C)C[C@H](NC(=O)NCCc1ccc(Cl)cc1)C(=O)O | 16.2 | 12.2% (inactive)
63 | CCS(=O)(=O)n1nc(-c2ccccc2)nc1SCc1ccccc1 | 24.1 | -44.5% (inactive)

Row | SMILES | fraction fluorescence in grains | inhibition
64 | COc1cccc2c(=O)n(CC(=O)N3CCCCCC3)ccc12 | 40.9 | -22% (inactive)
65 | CCSC(C)CC1C/C(=N/O)c2c(C)noc2C1 (stereo unspecified) | 43.5 | -15.9% (inactive)
66 | CCC(c1nnnn1C1CCCC1)N(Cc1cccs1)Cc1cc2cccc(C)c2[nH]c1=O (stereo unspecified) | 14.9 | 27.8% (inactive)
67 | Cc1nc2nc(C)c(CCC(=O)N3CCN(c4ccccc4)CC3)c(C)n2n1 | 38.5 | -21.5% (inactive)
68 | COc1cc(C2CC(=O)c3cnc(NC(C)=O)nc3C2)cc(OC)c1OC (stereo unspecified) | 28.1 | -57.9% (inactive)
69 | Clc1ccccc1-c1cc(COc2ccc3ccccc3c2)no1 | 33.9 | 11.8% (inactive)
70 | CCOC(=O)Cn1c2c(c(-c3ccccc3OC)cc1=O)CCCC2 | 9.78 | 75.9% (active)
71 | Cc1cc2cc(CN(Cc3cccs3)Cc3nnnn3CC3CCCO3)c(=O)[nH]c2cc1C (stereo unspecified) | 18 | 47.9% (inactive)
72 | CCN(CC)c1ccc(NC(=O)c2ccc(Cl)nc2)cc1 | 60.1 | -95.5% (inactive)
73 | CCC(c1nnnn1Cc1ccco1)N(CCc1ccccc1)Cc1cc2cccc(C)c2[nH]c1=O (stereo unspecified) | 4.66 | 75.8% (active)
74 | Cc1c(CN2CCC(C)CC2)c(=O)n(-c2ccccc2)n1C | 56.1 | -32.3% (inactive)
75 | C/C(=C\C(=O)c1ccc(Br)cc1)N1CCCCC1 | 28.4 | 28.3% (inactive)
76 | CCOc1nc(NCCN2CCOCC2)nc(Nc2ccc(C)cc2)n1 | 42.7 | -6.3% (inactive)
77 | Cc1cccc(N(C(=O)Cc2cccs2)C(C(=O)NC2CCCC2)c2ccsc2)c1 (stereo unspecified) | 20.3 | 34% (inactive)
78 | O=S(=O)(NCc1ccccn1)c1ccc(F)cc1 | 25.8 | 28.4% (inactive)
79 | Cc1ccc(-n2nc3c(c2NC(=O)CCC2CCCCC2)CS(=O)C3)cc1 (stereo unspecified) | 38.7 | 17.6% (inactive)
80 | Cc1cc(C)c2c(-n3cccc3)c(NC(=O)OCc3ccccc3)sc2n1 | 37.4 | -74.7% (inactive)
81 | O=C(NC1CCc2ccccc21)C12CN(Cc3ccccc3)CC1C(c1cccc([N+](=O)[O-])c1)=NO2 (stereo unspecified) | 39 | -1.5% (inactive)
82 | O=C(CSc1nnc(-c2cccnc2)n1CCc1ccccc1)NCc1ccccc1 | 34.5 | -83.7% (inactive)
83 | CC(C)(C)C(=O)Cn1c(NCCO)nc2ccccc21 | 13.3 | 30.8% (inactive)
